# Data from paper PMC11006913.
# Tests used:
# Assay in all cases: PBM; 200 nM protein, PBS
# Settings in all cases: dsDNA, one strand shown
# NKX3-2 [1] = biological target: NKX3-2 (Homo sapiens, UniProt P78367 192-278, P234S)
# NKX3-2 [2] = biological target: NKX3-2 (Homo sapiens, UniProt P78367 192-278)
# NKX2-6 = biological target: T1, NKX2-6 (Homo sapiens, UniProt A6NCS4 118-204, F151L)
# T1 sequence: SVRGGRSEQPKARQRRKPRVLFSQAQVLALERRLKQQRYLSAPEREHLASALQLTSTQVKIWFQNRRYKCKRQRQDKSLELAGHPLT
# HOXD13 = HOXD13 (Homo sapiens, UniProt P35453 263-343, T313A)
# Sequence of HOXD13 (P35453 263-343 T313A): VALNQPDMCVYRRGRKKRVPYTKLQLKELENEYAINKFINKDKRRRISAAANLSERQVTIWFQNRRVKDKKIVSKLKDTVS
# Sequence of NKX3-2 (Homo sapiens, UniProt P78367 192-278) (P78367 192-278): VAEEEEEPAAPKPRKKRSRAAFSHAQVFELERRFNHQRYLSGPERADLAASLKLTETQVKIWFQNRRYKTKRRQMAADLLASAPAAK
# Sequence of NKX3-2 (Homo sapiens, UniProt P78367 192-278, P234S) (P78367 192-278 P234S): as the sequence (P78367 192-278) above, with P43S counted along it
sequence,measurement,setting,value
GCCCTCAA,binding signal,NKX3-2 [1],"11.6 upbm affinity estimate (log intensity, higher = more binding, comparable within an allelic series)"
same,binding signal,NKX3-2 [2],"11.7 upbm affinity estimate (log intensity, higher = more binding, comparable within an allelic series)"
AAGTGCTA,binding signal,NKX2-6,"10.6 upbm affinity estimate (log intensity, higher = more binding, comparable within an allelic series)"
CTGTAAAA,binding signal,HOXD13,"11.6 upbm affinity estimate (log intensity, higher = more binding, comparable within an allelic series)"
GAGAGTAC,binding signal,NKX3-2 [1],"12 upbm affinity estimate (log intensity, higher = more binding, comparable within an allelic series)"
same,binding signal,NKX3-2 [2],"12.1 upbm affinity estimate (log intensity, higher = more binding, comparable within an allelic series)"
CCCCGCAA,binding signal,NKX3-2 [1],"10.7 upbm affinity estimate (log intensity, higher = more binding, comparable within an allelic series)"
same,binding signal,NKX3-2 [2],"10.7 upbm affinity estimate (log intensity, higher = more binding, comparable within an allelic series)"
CCCACGGG,binding signal,NKX3-2 [1],"10.3 upbm affinity estimate (log intensity, higher = more binding, comparable within an allelic series)"
same,binding signal,NKX3-2 [2],"10.3 upbm affinity estimate (log intensity, higher = more binding, comparable within an allelic series)"
CTAAAGGC,binding signal,NKX3-2 [1],"10.5 upbm affinity estimate (log intensity, higher = more binding, comparable within an allelic series)"
same,binding signal,NKX3-2 [2],"10.6 upbm affinity estimate (log intensity, higher = more binding, comparable within an allelic series)"
CCCGAATC,binding signal,NKX3-2 [1],"10.4 upbm affinity estimate (log intensity, higher = more binding, comparable within an allelic series)"
same,binding signal,NKX3-2 [2],"10.4 upbm affinity estimate (log intensity, higher = more binding, comparable within an allelic series)"
GCCGTGCC,binding signal,NKX3-2 [1],"10.6 upbm affinity estimate (log intensity, higher = more binding, comparable within an allelic series)"
same,binding signal,NKX3-2 [2],"10.6 upbm affinity estimate (log intensity, higher = more binding, comparable within an allelic series)"
AGAGAGGA,binding signal,NKX3-2 [1],"11.5 upbm affinity estimate (log intensity, higher = more binding, comparable within an allelic series)"
same,binding signal,NKX3-2 [2],"11.6 upbm affinity estimate (log intensity, higher = more binding, comparable within an allelic series)"
CTGCATCC,binding signal,NKX3-2 [1],"10.6 upbm affinity estimate (log intensity, higher = more binding, comparable within an allelic series)"
same,binding signal,NKX3-2 [2],"10.7 upbm affinity estimate (log intensity, higher = more binding, comparable within an allelic series)"
AGGCATGG,binding signal,NKX3-2 [1],"10.6 upbm affinity estimate (log intensity, higher = more binding, comparable within an allelic series)"
same,binding signal,NKX3-2 [2],"10.5 upbm affinity estimate (log intensity, higher = more binding, comparable within an allelic series)"
CCAGACCA,binding signal,NKX3-2 [1],"10.6 upbm affinity estimate (log intensity, higher = more binding, comparable within an allelic series)"
same,binding signal,NKX3-2 [2],"10.5 upbm affinity estimate (log intensity, higher = more binding, comparable within an allelic series)"
CCGCGGCA,binding signal,NKX3-2 [1],"10.5 upbm affinity estimate (log intensity, higher = more binding, comparable within an allelic series)"
same,binding signal,NKX3-2 [2],"10.5 upbm affinity estimate (log intensity, higher = more binding, comparable within an allelic series)"
AGCCGCGC,binding signal,NKX3-2 [1],"10.5 upbm affinity estimate (log intensity, higher = more binding, comparable within an allelic series)"
same,binding signal,NKX3-2 [2],"10.5 upbm affinity estimate (log intensity, higher = more binding, comparable within an allelic series)"
AACGCCGG,binding signal,NKX3-2 [1],"10.6 upbm affinity estimate (log intensity, higher = more binding, comparable within an allelic series)"
same,binding signal,NKX3-2 [2],"10.6 upbm affinity estimate (log intensity, higher = more binding, comparable within an allelic series)"
CCTAAGTA,binding signal,NKX3-2 [1],"12.1 upbm affinity estimate (log intensity, higher = more binding, comparable within an allelic series)"
same,binding signal,NKX3-2 [2],"12.1 upbm affinity estimate (log intensity, higher = more binding, comparable within an allelic series)"
GAAGTGCC,binding signal,NKX3-2 [1],"12.8 upbm affinity estimate (log intensity, higher = more binding, comparable within an allelic series)"
same,binding signal,NKX3-2 [2],"12.9 upbm affinity estimate (log intensity, higher = more binding, comparable within an allelic series)"
GGCCTCAC,binding signal,NKX3-2 [1],"10.5 upbm affinity estimate (log intensity, higher = more binding, comparable within an allelic series)"
same,binding signal,NKX3-2 [2],"10.6 upbm affinity estimate (log intensity, higher = more binding, comparable within an allelic series)"
GGTGGTAC,binding signal,NKX3-2 [1],"10.5 upbm affinity estimate (log intensity, higher = more binding, comparable within an allelic series)"
same,binding signal,NKX3-2 [2],"10.6 upbm affinity estimate (log intensity, higher = more binding, comparable within an allelic series)"
ACGGCGGG,binding signal,NKX3-2 [1],"10.4 upbm affinity estimate (log intensity, higher = more binding, comparable within an allelic series)"
same,binding signal,NKX3-2 [2],"10.4 upbm affinity estimate (log intensity, higher = more binding, comparable within an allelic series)"
GCCGAGCC,binding signal,NKX3-2 [1],"10.8 upbm affinity estimate (log intensity, higher = more binding, comparable within an allelic series)"
same,binding signal,NKX3-2 [2],"10.7 upbm affinity estimate (log intensity, higher = more binding, comparable within an allelic series)"
CAAACCAG,binding signal,NKX3-2 [1],"10.6 upbm affinity estimate (log intensity, higher = more binding, comparable within an allelic series)"
same,binding signal,NKX3-2 [2],"10.7 upbm affinity estimate (log intensity, higher = more binding, comparable within an allelic series)"
CACTTACG,binding signal,NKX3-2 [1],"12.7 upbm affinity estimate (log intensity, higher = more binding, comparable within an allelic series)"
same,binding signal,NKX3-2 [2],"12.8 upbm affinity estimate (log intensity, higher = more binding, comparable within an allelic series)"
CCACTTCG,binding signal,NKX3-2 [1],"12.8 upbm affinity estimate (log intensity, higher = more binding, comparable within an allelic series)"
same,binding signal,NKX3-2 [2],"12.9 upbm affinity estimate (log intensity, higher = more binding, comparable within an allelic series)"
AAGTATAC,binding signal,NKX3-2 [1],"11.6 upbm affinity estimate (log intensity, higher = more binding, comparable within an allelic series)"
same,binding signal,NKX3-2 [2],"11.7 upbm affinity estimate (log intensity, higher = more binding, comparable within an allelic series)"
CGTTAACG,binding signal,NKX3-2 [1],"10.4 upbm affinity estimate (log intensity, higher = more binding, comparable within an allelic series)"
same,binding signal,NKX3-2 [2],"10.5 upbm affinity estimate (log intensity, higher = more binding, comparable within an allelic series)"
CATCACTA,binding signal,NKX3-2 [1],"11.5 upbm affinity estimate (log intensity, higher = more binding, comparable within an allelic series)"
same,binding signal,NKX3-2 [2],"11.5 upbm affinity estimate (log intensity, higher = more binding, comparable within an allelic series)"
GGTCAAAC,binding signal,NKX3-2 [1],"10.5 upbm affinity estimate (log intensity, higher = more binding, comparable within an allelic series)"
same,binding signal,NKX3-2 [2],"10.5 upbm affinity estimate (log intensity, higher = more binding, comparable within an allelic series)"
GTCACTTA,binding signal,NKX3-2 [1],"12.5 upbm affinity estimate (log intensity, higher = more binding, comparable within an allelic series)"
same,binding signal,NKX3-2 [2],"12.6 upbm affinity estimate (log intensity, higher = more binding, comparable within an allelic series)"
GAAGTGTC,binding signal,NKX3-2 [1],"12.2 upbm affinity estimate (log intensity, higher = more binding, comparable within an allelic series)"
same,binding signal,NKX3-2 [2],"12.3 upbm affinity estimate (log intensity, higher = more binding, comparable within an allelic series)"
GCCACTCA,binding signal,NKX3-2 [1],"12.6 upbm affinity estimate (log intensity, higher = more binding, comparable within an allelic series)"
same,binding signal,NKX3-2 [2],"12.7 upbm affinity estimate (log intensity, higher = more binding, comparable within an allelic series)"
AGTGGAGA,binding signal,NKX3-2 [1],"11.7 upbm affinity estimate (log intensity, higher = more binding, comparable within an allelic series)"
same,binding signal,NKX3-2 [2],"11.7 upbm affinity estimate (log intensity, higher = more binding, comparable within an allelic series)"
CCAGGCAA,binding signal,NKX3-2 [1],"10.7 upbm affinity estimate (log intensity, higher = more binding, comparable within an allelic series)"
same,binding signal,NKX3-2 [2],"10.6 upbm affinity estimate (log intensity, higher = more binding, comparable within an allelic series)"
CGTGGGAA,binding signal,NKX3-2 [1],"10.6 upbm affinity estimate (log intensity, higher = more binding, comparable within an allelic series)"
same,binding signal,NKX3-2 [2],"10.6 upbm affinity estimate (log intensity, higher = more binding, comparable within an allelic series)"
AACCAGCC,binding signal,NKX3-2 [1],"10.4 upbm affinity estimate (log intensity, higher = more binding, comparable within an allelic series)"
same,binding signal,NKX3-2 [2],"10.4 upbm affinity estimate (log intensity, higher = more binding, comparable within an allelic series)"
CCGCCGAA,binding signal,NKX3-2 [1],"10.4 upbm affinity estimate (log intensity, higher = more binding, comparable within an allelic series)"
same,binding signal,NKX3-2 [2],"10.4 upbm affinity estimate (log intensity, higher = more binding, comparable within an allelic series)"
CTGGCAAG,binding signal,NKX3-2 [1],"10.5 upbm affinity estimate (log intensity, higher = more binding, comparable within an allelic series)"
same,binding signal,NKX3-2 [2],"10.5 upbm affinity estimate (log intensity, higher = more binding, comparable within an allelic series)"
AAGGGCCT,binding signal,NKX3-2 [1],"11.9 upbm affinity estimate (log intensity, higher = more binding, comparable within an allelic series)"
same,binding signal,NKX3-2 [2],"12 upbm affinity estimate (log intensity, higher = more binding, comparable within an allelic series)"
AGGTTGTG,binding signal,NKX3-2 [1],"10.7 upbm affinity estimate (log intensity, higher = more binding, comparable within an allelic series)"
same,binding signal,NKX3-2 [2],"10.7 upbm affinity estimate (log intensity, higher = more binding, comparable within an allelic series)"
ACACACCG,binding signal,NKX3-2 [1],"10.6 upbm affinity estimate (log intensity, higher = more binding, comparable within an allelic series)"
same,binding signal,NKX3-2 [2],"10.6 upbm affinity estimate (log intensity, higher = more binding, comparable within an allelic series)"
CGGCTGGC,binding signal,NKX3-2 [1],"10.4 upbm affinity estimate (log intensity, higher = more binding, comparable within an allelic series)"
same,binding signal,NKX3-2 [2],"10.4 upbm affinity estimate (log intensity, higher = more binding, comparable within an allelic series)"
ACCGAACC,binding signal,NKX3-2 [1],"10.6 upbm affinity estimate (log intensity, higher = more binding, comparable within an allelic series)"
same,binding signal,NKX3-2 [2],"10.7 upbm affinity estimate (log intensity, higher = more binding, comparable within an allelic series)"
AAGTGCCA,binding signal,NKX3-2 [1],"12.6 upbm affinity estimate (log intensity, higher = more binding, comparable within an allelic series)"
same,binding signal,NKX3-2 [2],"12.8 upbm affinity estimate (log intensity, higher = more binding, comparable within an allelic series)"
